# Experimental data: PubChem BioAssay
# Calls of active or inactive are those of the source.
# Columns and labels:
# [1] = system: Plasmodium falciparum Sir2 (PF13_0152, Sir2A); assay: pfSir2 binders on small-molecule microarrays, primary screen, biochemical, small-molecule microarray, 635 nm fluorescence (AID 1098); conditions: small-molecule microarray binding, fluorescence 635 nm; higher = more signal;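 note: score merges spot fluorescence intensity with its signal-to-noise ratio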
# [2] = small-molecule microarray binders of probe aDKK1, primary screen, biochemical, biotinylated probe, 635/667 nm fluorescence (AID 1099); conditions: higher = more signal;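 note: score merges 667nm spot fluorescence with signal to noise across triplicate slides; reference of the scale not given here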
# [3] = small-molecule microarray binders of probe aCHRDL2, primary screen, biochemical, biotinylated probe, 635/667 nm fluorescence (AID 1100); conditions: higher = more signal
# [4] = splicing luciferase reporter signal modulators, primary screen, spliceosome inhibition project, cell-based, HEK293, splice +/- reporter (AID 1101); conditions: luminescence, 24 h, higher = more signal, called active from +8 up or from −8 down;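 note: HEK293 cells carrying a splicing-competent luciferase reporter gene; test concentration not given here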
# [5] = target: Fibroblast growth factor 10 (Homo sapiens) (UniProt O15520); assay: FGF10 binders on small-molecule microarrays, primary screen, biochemical, small-molecule microarray, 635 nm fluorescence (AID 1102); conditions: FGF10 binding, fluorescence 635 nm, higher = more signal
# Chain of Fibroblast growth factor 10 (Homo sapiens) (O15520 whole entry, looked up): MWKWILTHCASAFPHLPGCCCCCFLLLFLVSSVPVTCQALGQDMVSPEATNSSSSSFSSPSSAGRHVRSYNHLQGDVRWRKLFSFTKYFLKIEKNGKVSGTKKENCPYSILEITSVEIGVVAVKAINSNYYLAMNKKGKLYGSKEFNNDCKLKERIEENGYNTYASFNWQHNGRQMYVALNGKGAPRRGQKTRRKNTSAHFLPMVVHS
# [6] = system: glycogen synthase kinase-3 (GSK3A per assay name; protocol says GSK3B); assay: GSK3 binders on small-molecule microarrays, primary screen, biochemical, small-molecule microarray, 635 nm fluorescence, GSK3A (AID 1103); conditions: small-molecule microarray binding, fluorescence 635 nm; higher = more signal; note: the record names both GSK3A and GSK3B
# [7] = target: Epidermal growth factor receptor (Homo sapiens) (UniProt P00533); assay: EGFR binders on small-molecule microarrays, primary screen, biochemical, small-molecule microarray, 635 nm fluorescence (AID 1104); conditions: EGFR binding, higher = more signal;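 note: score merges 667 nm emission intensity with spot signal to noise over triplicate slides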
# Chain of Epidermal growth factor receptor (Homo sapiens) (P00533 whole entry, looked up): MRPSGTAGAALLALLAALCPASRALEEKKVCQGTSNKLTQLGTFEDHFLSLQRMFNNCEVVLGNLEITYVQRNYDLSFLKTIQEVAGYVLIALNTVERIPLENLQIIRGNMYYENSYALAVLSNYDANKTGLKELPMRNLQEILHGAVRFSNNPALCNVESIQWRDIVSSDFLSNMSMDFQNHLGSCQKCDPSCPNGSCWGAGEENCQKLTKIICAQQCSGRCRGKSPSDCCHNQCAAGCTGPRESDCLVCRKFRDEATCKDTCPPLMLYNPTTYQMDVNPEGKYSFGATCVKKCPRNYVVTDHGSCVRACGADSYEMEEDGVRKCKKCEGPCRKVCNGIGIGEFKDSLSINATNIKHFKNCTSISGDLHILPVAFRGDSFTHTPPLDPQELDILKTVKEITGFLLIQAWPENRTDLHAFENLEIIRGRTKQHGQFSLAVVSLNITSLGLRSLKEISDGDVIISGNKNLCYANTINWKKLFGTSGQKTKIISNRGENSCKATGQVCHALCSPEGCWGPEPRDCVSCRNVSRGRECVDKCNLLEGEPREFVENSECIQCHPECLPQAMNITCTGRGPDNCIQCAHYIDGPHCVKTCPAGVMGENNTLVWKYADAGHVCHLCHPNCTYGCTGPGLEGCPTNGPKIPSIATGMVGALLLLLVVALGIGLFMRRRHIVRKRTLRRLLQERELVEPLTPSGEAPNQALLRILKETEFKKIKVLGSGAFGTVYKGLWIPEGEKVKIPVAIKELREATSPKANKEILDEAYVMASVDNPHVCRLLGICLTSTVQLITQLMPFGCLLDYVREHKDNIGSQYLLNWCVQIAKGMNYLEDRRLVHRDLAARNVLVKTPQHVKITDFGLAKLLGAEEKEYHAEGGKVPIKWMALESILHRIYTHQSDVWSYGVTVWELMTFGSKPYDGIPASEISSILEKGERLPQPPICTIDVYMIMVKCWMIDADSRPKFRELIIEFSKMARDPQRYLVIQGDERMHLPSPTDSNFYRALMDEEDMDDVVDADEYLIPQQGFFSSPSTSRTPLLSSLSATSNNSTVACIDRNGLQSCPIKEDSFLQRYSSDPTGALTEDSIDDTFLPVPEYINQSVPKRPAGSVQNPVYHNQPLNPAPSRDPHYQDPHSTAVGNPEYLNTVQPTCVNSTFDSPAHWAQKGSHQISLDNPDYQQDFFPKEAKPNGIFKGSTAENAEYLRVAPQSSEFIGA
# [8] = target: Follistatin-related protein 3 (Homo sapiens) (UniProt O95633); assay: FSTL3 binders on small-molecule microarrays, primary screen, biochemical, small-molecule microarray, 635 nm fluorescence (AID 1105); conditions: FSTL3 binding, higher = more signal;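 note: score merges emission near 667 nm and signal to noise per printed spot across three slides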
# Chain of Follistatin-related protein 3 (Homo sapiens) (O95633 whole entry, looked up): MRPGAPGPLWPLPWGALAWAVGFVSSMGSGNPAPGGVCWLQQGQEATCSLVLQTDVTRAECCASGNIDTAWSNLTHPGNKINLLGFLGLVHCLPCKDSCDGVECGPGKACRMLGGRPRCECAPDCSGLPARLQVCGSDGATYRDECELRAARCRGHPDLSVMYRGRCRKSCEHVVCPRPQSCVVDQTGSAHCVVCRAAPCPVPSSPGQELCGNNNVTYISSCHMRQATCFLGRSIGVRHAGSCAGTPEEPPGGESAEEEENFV
# [9] = target: Dickkopf-related protein 1 (Homo sapiens) (UniProt O94907); assay: DKK1 binders on small-molecule microarrays, primary screen, biochemical, small-molecule microarray, 635 nm fluorescence scan (AID 1106); conditions: DKK1 binding, higher = more signal;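 note: score merges emission near 667 nm with signal to noise over three replicate slides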
# Chain of Dickkopf-related protein 1 (Homo sapiens) (O94907 whole entry, looked up): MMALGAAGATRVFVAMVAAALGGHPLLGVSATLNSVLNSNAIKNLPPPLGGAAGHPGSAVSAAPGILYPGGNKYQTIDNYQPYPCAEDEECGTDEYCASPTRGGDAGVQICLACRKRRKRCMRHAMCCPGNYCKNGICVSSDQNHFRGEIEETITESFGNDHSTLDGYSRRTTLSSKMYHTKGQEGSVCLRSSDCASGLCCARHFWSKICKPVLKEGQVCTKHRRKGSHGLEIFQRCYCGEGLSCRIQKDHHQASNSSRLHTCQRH
# [10] = system: Inhibin beta A chain (activin A); assay: INHBA (activin A) binders on microarrays, primary screen, biochemical, small-molecule microarray, 635 nm fluorescence scan (AID 1107); conditions: small-molecule microarray binding, higher = more signal;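 note: mouse activin A protein probed at 4.33 µg/mL on printed slides; score merges bound-protein fluorescence near 667 nm with spot signal-to-noise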
Compound,composite z-score [1],composite z-score [2],composite z-score [3],z-score [4],composite z-score [5],composite z-score [6],composite z-score [7],composite z-score [8],composite z-score [9],composite z-score [10]
CCOC(=O)[C@H](Cc1ccccc1)NC(=O)CCC1CC(OC(=O)NCCc2ccc(F)cc2)CC2(CCCC(COC(=O)NCC(c3ccccc3)c3ccccc3)O2)O1 (stereo not given in full),0.892,-0.273,-0.368,0.378 (inactive),0.617,0.729,0.374,0.979,0.898,-0.235
COC(=O)[C@@H]1CC[C@H](C)[C@@H](c2ccc(C)cc2)N1C(=O)c1ccc(C=NOC[C@@H](O)COCc2ccco2)cc1,-0.525,-0.456,0.675,-0.0402 (inactive),-1.43,-1.79,-1.3,-2.16,-0.5,1.87
CCOC(=O)C1=CC[C@H]2C(=O)N(CC)C(=O)[C@@H]12,0.762,-0.146,-0.242,-0.253 (inactive),1.07,0.947,0.0746,0.933,0.0851,0.666
C=C(CCCC)C(=O)CC[C@@H](OC(C)=O)c1cccc(OCCO)c1,1.12,-0.278,-0.654,0.726 (inactive),0.195,-0.249,-0.161,0.158,0.329,0.474
CC(=O)OC[C@H]1O[C@H](C#CCCCc2ccccc2)C=C[C@@H]1OC(C)=O,0.829,-0.194,-0.33,0.492 (inactive),0.687,-0.0427,0.0559,0.556,0.3,1.03
CCOC(=O)C1=CCC(c2cc3ccccc3[nH]2)NC1 (stereo not given),1.47,1.1,1.31,-1.02 (inactive),0.0855,0.233,0.242,0.0799,-0.494,1.65
C=CC[C@@H]1C=C[C@H](ON=Cc2ccc(C(=O)N3[C@H](c4ccc(C)cc4)[C@@H](C)CC[C@H]3C(=O)OC)cc2)[C@@H](CO)O1,0.608,-0.313,-0.422,-0.0467 (inactive),0.59,0.363,0.475,0.609,0.381,0.694
CN(C)CCCNC(=O)[C@@H]1c2ccccc2C(=O)N(Cc2ccccc2)[C@H]1c1ccc(CO)cc1,0.0072,0.189,0.341,-0.00771 (inactive),-0.952,-0.383,-0.254,0.433,-0.354,1.33
C=CC[C@@H]1C=C[C@H](ON=C2c3cc(OC)ccc3O[C@H](c3cccc(OC)c3)[C@H]2O)[C@@H](CO)O1,0.0678,-0.403,-0.626,-0.766 (inactive),0.0385,-0.325,0.379,0.0069,0.26,-0.0002
CCN1C(=O)[C@H]2[C@H]3[C@H](O)[C@H](O)CC(=NOCC=C(C)CCC=C(C)C)[C@H]3CC[C@H]2C1=O,0.908,-0.338,-1.31,0.886 (inactive),1.13,1.17,1.18,1.43,1.74,1.1
O=C1O[C@@H](c2ccccc2)[C@@H](c2ccccc2)N2[C@@H](c3ccc(OCCO)cc3)[C@]3(C(=O)Nc4ccc(C#CCCO)cc43)[C@@H](C(=O)N3CCCCCCC3)[C@H]12,1.85,2.25,1.13,-0.277 (inactive),1.22,1.32,0.744,1.55,1.78,1.71
CCOc1ccc(N2C(=O)/C(=C/C=C/c3ccccc3OC)S(=O)(=O)C2c2cccc([N+](=O)[O-])c2)cc1 (stereo not given),-0.379,0.0757,0.42,1.04 (inactive),0.226,0.342,0.549,0.393,0.218,0.61
C[N+](C)(C)CCCCCCNC(=O)[C@@H]1C[C@@H]2C(=O)N3CCC[C@H]3C(=O)N2[C@@H]1c1cccc(OCCO)c1,1.26,-0.303,0.824,-0.739 (inactive),-0.0327,0.586,0.36,0.476,0.808,1.03
CCCCc1nc2c(c3c1C[C@H](C)OC3)CN(CCC(C)C)CC2,0.956,-0.0466,-0.47,-0.0873 (inactive),0.627,1.25,0.488,1.26,0.562,0.0968
COCCOC(=O)N1C(=O)[C@@]2(c3cc(C#Cc4ccc(OC)cc4)ccc31)[C@H](c1ccc(O)cc1)N1[C@H](c3ccccc3)[C@H](c3ccccc3)OC(=O)[C@H]1[C@@H]2C(N)=O,1.49,-0.0422,-0.21,-1.95 (inactive),1.1,1.25,0.655,1.4,0.56,0.213
O=C1[C@H]2[C@H]3[C@H](O)[C@H](O)CC(=NOCc4ccccc4)[C@H]3CC[C@H]2C(=O)N1c1ccc(F)cc1F,-0.183,-0.268,-0.675,-0.772 (inactive),0.266,0.167,0.534,-0.0913,0.0949,-0.364

Compound,composite z-score [1],composite z-score [2],composite z-score [3],z-score [4],composite z-score [5],composite z-score [6],composite z-score [7],composite z-score [8],composite z-score [9],composite z-score [10]
CCOC(=O)[C@H](Cc1ccccc1)NC(=O)CCC1CC(OC(=O)NCc2ccc3c(c2)OCO3)CC2(CCCC(COC(=O)NCC(c3ccccc3)c3ccccc3)O2)O1 (stereo not given in full),1.06,-0.0362,-0.481,-1.45 (inactive),0.525,1.23,0.251,0.929,0.377,-0.0374
CCOC(=O)[C@H](CC(C)C)NC(=O)CCC1CC(OC(=O)NCc2cccc3ccccc23)CC2(CCCC(COC(=O)NCCc3ccccc3OC)O2)O1 (stereo not given in full),0.766,-0.141,-0.39,-0.139 (inactive),1,1.03,0.387,0.866,0.555,0.182
CC(C)=NOCc1ccc(-c2cc(-c3ccccc3)no2)cc1,0.0628,-0.285,-0.515,0.468 (inactive),0.356,0.283,0.279,-0.026,0.32,0.216
CCCCCN1CC=CC23O[C@@H]4C=CCOC(=O)[C@@H]4[C@H]2C(=O)N(C(CO)C(C)C)[C@@H]3C1=O (stereo not given in full),0.745,-0.183,0.0134,0.253 (inactive),-0.512,-0.786,-1.07,-0.472,-0.426,0.712
CN1C(=O)C2C=CC(C(O)c3ccc(I)cc3)N(NC(=O)OC(C)(C)C)C2C1=O (stereo not given),1.22,0.829,1.05,2.31 (inactive),0.599,1.24,0.04,0.925,-0.168,0.599
CCOC(=O)[C@H](CC(C)C)NC(=O)CCC1CC(OC(=O)NCc2cccc3ccccc23)CC2(CCCC(COC(=O)NCCN3CCOCC3)O2)O1 (stereo not given in full),0.608,-0.265,-0.668,-0.746 (inactive),0.763,1.28,0.416,0.707,0.652,0.209
Cc1ccc(C2CC=C(C(=O)O)CN2S(=O)(=O)c2ccc(C)cc2)cc1 (stereo not given),1.3,0.135,0.665,-0.16 (inactive),0.31,0.834,0.201,0.338,0.0374,0.584
CC(C)=CCCC(C)=CCON=C1[C@H]2CCn3c(=O)n(Cc4cc5c(cc4Cl)OCO5)c(=O)n3[C@H]2[C@H](O)[C@@H]2O[C@H]12,0.398,-0.277,-0.248,-0.696 (inactive),0.427,0.173,0.984,0.677,0.472,1.27
C=CCNC(=O)[C@H]1[C@@H]2C(=O)O[C@@H](c3ccccc3)[C@@H](c3ccccc3)N2[C@@H](c2ccc(O)cc2)[C@]12C(=O)N(C(=O)OCCOC)c1ccc(C#CC3=CCCCC3)cc12,1.79,0.298,0.263,-0.75 (inactive),0.966,1.32,0.205,0.969,0.23,1.34
C=C(/C(=C/C[C@@H](OC(=O)c1ccncc1)c1ccc(OCCO)cc1)c1cnc2ccccc2c1)C(C)C,1.2,-0.144,-0.216,-2.87 (inactive),1.54,1.28,0.419,1.24,0.824,1.56
COC(=O)C1=C(C)N(Cc2ccccc2)[C@]23O[C@](C(=O)OC)(C(=O)N2[C@@H]1c1ccccc1)[C@H]1CCOC(=O)[C@H]13,0.539,0.057,-0.733,-0.236 (inactive),1.1,0.466,0.482,0.63,0.971,0.521
COc1ccc(OC[C@H]2Cc3c(-c4ccccc4)nc4c(c3CO2)CN(CCOc2ccccc2)CC4)cc1,1.07,0.521,-0.233,-1.47 (inactive),0.883,0.94,0.487,1.03,0.85,0.726
C#CCCCON=C1C[C@@H](O)[C@@H](O)[C@@H]2[C@@H]3C(=O)N([C@@H](C)c4ccccc4)C(=O)[C@@H]3CC[C@H]12,0.933,-0.253,-0.483,-1.28 (inactive),0.478,0.283,0.474,0.921,0.618,0.551
CCCNC(=O)OC[C@H]1O[C@H](CCON=CC[C@@H]2C=C[C@H](OC(C)=O)[C@@H](COC(C)=O)O2)C=C[C@@H]1Oc1ccc(OC)cc1,0.46,-0.0927,-0.412,0.599 (inactive),0.817,0.524,0.492,0.759,0.537,0.434
CC(CCN1CCc2nc(-c3ccccc3)c(-c3ccccc3)cc2C1)=NOC[C@@H](C)[C@H](OCc1ccccc1)C(C)C,1.42,-0.215,0.213,-0.0457 (inactive),-1.3,-1.52,-1.15,-1.76,-1.21,0.166
